bovine MsrA act: activators of bovine methionine sulfoxide reductase A; activation, % at 10.6 µM; AID 602163; hit rate 0.3% among 360,000; purified bovine MsrA, absorbance read-out; in the data active = activation above about 7.5%
MsrA inh: inhibits bovine methionine sulfoxide reductase A; purified bovine MsrA, absorbance read-out; inhibition, % at 15.5 µM; hit rate 0.75% among 360,000; AID 651718; in the data active = inhibition above about 4.5%
NadD inh: blocks S. aureus nicotinate mononucleotide adenylyltransferase; purified NadD enzyme, colorimetric absorbance read-out; inhibition, % at 20 µM; hit rate 0.78% among 360,000; AID 602399; in the data active = inhibition above about 26%
rCAG binder: binds r(CAG) RNA repeats; inhibition, % at 3 µM; hit rate 1.3% among 370,000; AID 651821; r(CAG) RNA repeat, TO-PRO-1 dye displacement fluorescence;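 active = inhibition above the plate cutoff, the mean of all test compounds on that plate plus 3 SD, cut at about 35% in these data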;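 also: higher means more dye released from RNA so lower well fluorescence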
Hits are given with their value; 0 = inactive; - = not tested or not shown. Sampled rows, rich in hits. Any-hit rate of the full collection: about 2.7%.

SMILES	bovine MsrA act	MsrA inh	NadD inh	rCAG binder
Cc1cc(C)cc(-n2c(C)cc(/C=C3\C(=N)N4N=C(CC(C)C)SC4=NC3=O)c2C)c1	0	0	34.6	0
CCCCCC(=O)C(=O)c1ccc(O)cc1O	0	4.6	0	0
CCn1c(Cc2ccccc2)nnc1SC(C)C(=O)NC1CC1 (centres undefined)	0	0	0	0
CC(=O)c1c(OC(=O)c2ccco2)c2ccccc2n1C	0	4.6	0	0
Cc1nc(N)c(C#N)c(-c2cccnc2)c1C	0	0	0	0
COC(=O)N/N=C/c1cc(OC)c(O)c([N+](=O)[O-])c1	0	0	0	0
CCc1ccc2c(c1)C1(NN=C(c3cccc4ccccc34)S1)C(=O)N2 (centres undefined)	0	0	35	0
C/C(=C\c1ccc2c(c1)OCO2)C1Nc2cccc3cccc(c23)N1	0	0	33	0
CCCC1=NN2C(=N)/C(=C\c3cc(C)n(-c4cc(C)cc(C)c4)c3C)C(=O)N=C2S1	0	0	37.4	0
O=C(c1ccccn1)N1CCCC(N2CCN(c3ccc(F)cc3)CC2)C1 (centres undefined)	0	0	0	0
CCCNC(=O)C1(C)CCCN(C(=O)c2cc(C)nn2C(C)(C)C)C1 (centres undefined)	0	0	0	0
CCCN(C(=O)c1ccc(S(=O)(=O)N2CCCC2)cc1)C1CCS(=O)(=O)C1 (centres undefined)	0	0	0	0
O=C1c2ccc(-c3ccc(F)cc3OCc3ccccc3)cc2S(=O)(=O)c2cccc(C(=O)N3CCN(c4ncc(Br)cn4)CC3)c21	0	0	58	0
COC(=O)[C@]12CCCCC=C1N(Cc1ccco1)C(=O)[C@H](CC(=O)N1CCN(C(=O)C3CC3)CC1)C2	0	0	0	0
O=C(/C=C/c1cccs1)Nc1ccc(N2CCOCC2)c(S(=O)(=O)Nc2ccccc2Cl)c1	0	0	0	0
CC(C)c1ccc(S(=O)(=O)N2CCN(C(=O)c3cccc(S(=O)(=O)N4CCOCC4)c3)CC2)cc1	0	0	0	0
CCN(C[C@H]1N[C@@](C)(C(=O)OC)[C@H]2C(=O)N(C)C(=O)[C@@H]12)C(=O)Nc1ccc(C(F)(F)F)cc1	0	0	0	0
CC(=O)OC(C=C(C)C)C/C(C)=C/COc1c2ccoc2cc2oc(=O)ccc12 (centres undefined)	0	13	0	0
COC(=O)C1CC(O)CN1S(=O)(=O)c1cccs1 (centres undefined)	0	0	0	0
c1ccc(Nc2nc3ccccc3n3cnnc23)cc1	0	0	0	0
CCOC(=O)[C@@]12CN(C(=O)OC(C)(C)C)CC=C1N(Cc1ccc(OC)cc1)C(=O)[C@H]2CC(=O)NCc1cccs1	-	-	-	0
CCOC(=O)N1CCN(S(=O)(=O)c2ccc(C(=O)NNc3nc4cc(C)cc(C)c4s3)cc2)CC1	0	-	39	-
Brc1cccc(CNc2nc3ccccc3n2CCN2CCOCC2)c1	0	0	0	0
CC1(C(=O)NS(=O)(=O)c2ccccc2)CCN1C(=O)CC(c1ccccc1)c1ccccc1 (centres undefined)	0	0	0	0
Cc1ccc(S(=O)(=O)Nc2ccc(O)c(Sc3ncn[nH]3)c2)cc1	0	0	0	0
SMILES	bovine MsrA act	MsrA inh	NadD inh	rCAG binder
O=C(NCCc1ccccc1)C1C(=O)Nc2ccccc2C(=O)N1C1CCCCC1 (centres undefined)	-	0	-	0
CCn1cnc2c([N+](=O)[O-])c(NS(=O)(=O)c3ccc(C)cc3)ccc21	12	0	0	0
CCOC(=O)c1c(-c2ccc(OC)cc2)csc1NC(=O)CSc1nnc(C)c(=O)[nH]1	0	0	0	63
COc1cc(C)nc(N(Cc2ccccc2)S(=O)(=O)c2ccc(C)cc2)n1	0	0	0	0
CC(C)c1cccc(-c2ccc3c(c2)S(=O)(=O)c2cccc(C(=O)NCc4ccccc4Cl)c2C3=O)c1	0	-	34	-
O=S1(=O)c2ccc(N3CCCC3)cc2Oc2ccccc2CN1Cc1cn(Cc2ccccc2C(F)(F)F)nn1	-	-	-	0
COc1cc(/C=C2/C(=O)NN(c3ccc(Cl)cc3)C2=O)ccc1OC(=O)c1ccco1	0	0	0	76
Nc1[nH]n2c(=O)c3c(nc2c1N=Nc1ccc(Cl)cc1)CCCC3	0	0	32	0
COC(=O)[C@]1(CNC(=O)Nc2ccc(C)c(Cl)c2)CC(=O)N(C)[C@@H]1c1ccccc1	-	-	-	0
Cc1cc(S(=O)(=O)Nc2nc(CN3CCOCC3)nc3sc4c(c23)CCCC4)ccc1F	0	0	0	0
O=C(O)c1cccc(-c2ccc(/C=C3/SC(=Nc4ccccc4)N(Cc4cccnc4)C3=O)o2)c1	0	0	32	0
CCCn1c(C)cc(/C=C(\C#N)C(=O)OCC(=O)N(CC)c2c(N)n(Cc3ccccc3)c(=O)[nH]c2=O)c1C	0	0	0	0
COc1ccc(-c2ccc(CCC(=O)O)n2CC(=O)Nc2cccc(OC)c2)cc1	0	4.7	0	0
O=c1c2ccc(Cl)cc2nc2n1CC/C2=C\c1cccc(O)c1	0	0	0	0
COc1ccc(N(CC(C)C)S(=O)(=O)c2nnc(NC(=O)c3ccco3)s2)cc1	0	5.3	0	75.7
Cc1cc(C)c(NC(=O)Cn2c(=O)c3cccn3c3ccccc32)c(C)c1	0	0	0	0
CC(OC(=O)c1c2c(nc3ccccc13)/C(=C\c1ccc3c(c1)OCO3)CCC2)C(=O)Nc1ccc(S(N)(=O)=O)cc1 (centres undefined)	0	-	44	-
Cc1ccc(S(=O)(=O)NC(=O)Nc2ccc(C)cn2)cc1	0	0	0	0
Cc1cc(-c2csc(NC(=O)c3ccc(=O)[nH]c3)n2)c(C)n1Cc1ccco1	0	0	67	0
NC(=S)N=Nc1c(O)n(CCCl)c2ccccc12	0	4.6	0	0
Cc1cc(C)n2nc(SCC(=O)Nc3ccc(F)cc3[N+](=O)[O-])nc2n1	0	0	0	0
COC(=O)Cn1c(=NC(=O)c2ccc(S(=O)(=O)N3CCc4ccccc4C3)cc2)sc2cc(OC)ccc21	0	0	0	0
Cc1ccccc1C(=O)NNC(=S)Nc1cccc(C(F)(F)F)c1	0	0	0	0
O=C(CCc1ccccc1)N[C@H]1[C@@H](OC(=O)c2cccnc2)CCC[C@]12C(=O)N(Cc1ccccc1)c1ccccc12	-	-	-	0
O=C(Nc1ccccc1)c1ccccc1NS(=O)(=O)c1ccc(Cl)s1	0	0	0	60
SMILES	bovine MsrA act	MsrA inh	NadD inh	rCAG binder
Cc1cc(OCC(=O)NNC(=O)c2cccs2)ccc1Br	0	0	0	0
Cc1ccc(S(=O)(=O)N2CCOCC2)cc1NC(=O)CSc1nnc(COc2ccccc2F)n1N	0	0	0	0
CCN(C(=O)CN1C(=O)S/C(=C\C=C\c2ccccc2)C1=O)C1CCS(=O)(=O)C1 (centres undefined)	0	4.6	0	0
COc1ccc(NC(=S)N2CCC3CC2c2c(Cl)cccc23)c(OC)c1 (centres undefined)	0	0	0	0
COC(=O)CCCC1=CC2=CC(=O)C(C)(OC(=O)c3cccs3)C(=O)C2=CN1c1ccccc1 (centres undefined)	0	0	0	0
CCCC(=O)OCC(=O)Nc1cc([N+](=O)[O-])ccc1OC	0	4.6	0	0
CC(C)OC(=O)C(C(=O)C(F)(F)F)c1cc(NS(=O)(=O)c2ccc3ccccc3c2)c2ccccc2c1O (centres undefined)	0	-	55	-

From PubChem BioAssay
